Hits are enriched below; roughly 13% of the tested compounds scored in any of these assays.
HADH2 inhib = qHTS Assay for Inhibitors of HADH2 (Hydroxyacyl-Coenzyme A Dehydrogenase, Type II). recombinant HADH2, NADH fluorescence, beta-hydroxybutyryl-CoA. Potency, µM (doses to about 57.1 µM), for the others: at the highest dose activity change, negative = inhibition, usual class: inhibitors. 73,000 compounds, 3.4% hits; also: potency is read from the fitted curve at half-maximal effect; % is scaled to controls: 0 for no effect and ±100 for the full control effect; nearly all actives have a fitted effect of over 60% in size
Target sequence (Q99714 whole entry, looked up, one chain of several): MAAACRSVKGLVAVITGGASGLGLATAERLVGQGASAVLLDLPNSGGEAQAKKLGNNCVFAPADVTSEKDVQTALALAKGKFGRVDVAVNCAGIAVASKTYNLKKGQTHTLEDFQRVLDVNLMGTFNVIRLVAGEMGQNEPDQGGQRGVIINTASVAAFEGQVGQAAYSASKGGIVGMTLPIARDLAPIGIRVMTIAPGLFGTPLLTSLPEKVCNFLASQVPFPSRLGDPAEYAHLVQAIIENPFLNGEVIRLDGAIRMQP
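20 nM HADH2 + cpd, 15 min RT; add 1 mM NAD+/90 uM beta-hydroxybutyryl-CoA; kinetic fluorescence 360/450 nm, 4 min. Tris-HCl pH 9.0, 0.01% Tween-20.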
AID923 = qHTS Assay for Allosteric/Competitive Inhibitors of Caspase-1: Spectroscopic Profiling in AFC Spectral Region. 75,000 compounds, 1.1% hits. Potency, µM (highest dose often 57.5 µM), for inactives: at the highest dose fluorescence increase, most hits filed as activators. compound fluorescence, AFC spectral region (405/520 nm). AID 923, 2007; also: potency is read from the fitted curve at half-maximal effect; 0% is about no effect
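Baseline compound fluorescence (AFC region, 405 nm ex/520 nm em) taken from the intercept of kinetic reads with 50 nM caspase-1 and 5 uM Ac-WEHD-AFC; normalized to an on-plate AFC standard curve; compounds titrated up to 57 uM.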
HSD17B inh = qHTS Assay for Inhibitors of HSD17B4, hydroxysteroid (17-beta) dehydrogenase 4. recombinant HSD17B10, NADH fluorescence kinetic. Potency, µM (titrated, usually from 57.1 µM), inactives show at the top dose activity change, negative = inhibition, actives largely listed as inhibitors. 3-hydroxyacyl-CoA dehydrogenase type-2 (Homo sapiens), Q99714. 75,000 compounds, 7.6% hits;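 also: the protocol describes HADH2 (HSD17B10) and not the HSD17B4 of the title; potency is read from the fitted curve at half-maximal effect; % is scaled to controls: 0 for no effect and ±100 for the full control effect; nearly all actives have a fitted effect of over 70% in size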
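20 nM HADH2, pH 9.0 Tris/Tween; cpd preinc 15 min RT; start w/ 1 mM NAD+ + 90 uM b-hydroxybutyryl-CoA; kinetic fluor ex360/em450 q30s x 4 min; delta last-first.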
A350 autofl = qHTS Assay for Spectroscopic Profiling in A350 Spectral Region | Compound autofluorescence, 340/450 nm, Alexa 350 dye-equivalents; active compounds read high | max dye-equivalent concentration, M | 59,000 compounds, 11% hits | AID 590, 2007; in the data active = max dye-equivalent concentration above about 10 nM; inconclusive = mostly about 1.1 nM to 9.6 nM
4MU fluor = qHTS Assay for Spectroscopic Profiling in 4-MU Spectral Region. compound autofluorescence, 340/450 nm, 4-MU equivalents; active compounds read high. 59,000 compounds, 11% hits. max dye-equivalent concentration, M; in the data active = max dye-equivalent concentration above about 10 nM; inconclusive = mostly about 1.1 nM to 9.6 nM
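Intrinsic fluorescence at 340/450 nm (ex/em) was read after 15 min at room temperature in pH 8.0, 100 mM Tris. Each compound concentration expressed as 4-MU-equivalent concentration from a six-point 4-MU standard series on each plate.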
Numbers without * were called inactive; [ ] = dose if it differs, or a comment. Unless noted, calls follow the shape of the dose curve; as a rule, active = well fitted curve in the direction sought with a large enough effect; inconclusive = small, poorly fitted or top-dose-only effect, or another doubt; inactive = no such curve, though single readings can be large; an effect the other way counts as inactive or inconclusive.

Screening NC(=O)c1nsc(C(=O)N(CC(=O)NCc2ccc3c(c2)OCO3)C2CCCC2)c1N returned HADH2 inhib -12%, AID923 4%, HSD17B inh inconclusive, A350 autofl 8e-08M* and 4MU fluor 9.5e-08M*.
CCc1ccc(S(=O)(=O)c2n[nH]n3c2nc(=O)c2ccccc23)cc1 was read as HADH2 inhib 25µM*, AID923 7%, HSD17B inh 32µM*, A350 autofl 3e-07M* and 4MU fluor 3.5e-07M*.
Screening CCCN1CCN(C(c2cc3cc4c(cc3[nH]c2=O)OCO4)c2nnnn2C(C)(C)C)CC1 (configuration not stated) returned HADH2 inhib 25µM*, AID923 9%, HSD17B inh 32µM*, A350 autofl 1.2e-06M* and 4MU fluor 1.7e-06M*.
CCC(C)[C@@H](NC(=O)OC(C)(C)C)c1nnc(S(=O)(=O)Cc2cccc(C)c2)o1 (some centres not stated) was read as HADH2 inhib 2.5µM*, AID923 1%, HSD17B inh -5%, A350 autofl inactive and 4MU fluor inactive.
`Cc1cc(=O)oc2c(O)c(O)ccc12` gave AID923 5% and HSD17B inh 6%.
CC1(C)Cc2c(C#N)c(SCCOc3ccccc3)nc(N3CCOCC3)c2CO1 was read as A350 autofl inactive and 4MU fluor inactive.
For Cc1ccc(N(Cc2ccccc2)Cc2ccccc2)cc1 the results were HADH2 inhib 5%[11.4 µM], AID923 0%[11.5 µM], HSD17B inh 3%[11.4 µM], A350 autofl inactive and 4MU fluor inactive.
Screening COc1cc([C@H](O)C(=O)O)ccc1O returned HADH2 inhib -12%, AID923 1%, HSD17B inh 7%, A350 autofl inactive and 4MU fluor inactive.
For CC(C)c1ccc(S(=O)(=O)c2n[nH]n3c2nc(=O)c2ccccc23)cc1 the results were HADH2 inhib 32µM*, AID923 2%, HSD17B inh 32µM*, A350 autofl 3e-07M* and 4MU fluor 3.5e-07M*.
For CC(c1ccccc1F)n1cc(C(=O)NCCc2ccco2)nn1 (configuration not stated) the results were HADH2 inhib 1%, AID923 2%, HSD17B inh 1%, A350 autofl 1.3e-08M* and 4MU fluor inconclusive.
Screening c1ccc(-c2oc3ncnc(NCCCN4CCOCC4)c3c2-c2ccccc2)cc1 returned HADH2 inhib 10µM*, AID923 0%, HSD17B inh 32µM*, A350 autofl inactive and 4MU fluor inactive.
For CCCc1cc(=O)n2[nH]c(CCc3ccccc3)nc2n1 the results were HADH2 inhib 5%, AID923 2%, HSD17B inh -2%, A350 autofl inconclusive and 4MU fluor inactive.
Cc1ccc(C)c(OCC(=O)Nc2cc(C)on2)c1 was read as HADH2 inhib 8%, AID923 0% and HSD17B inh 10%.
For C[C@@H]1O[C@@H](O)[C@@H](O)[C@H](O)[C@H]1O the results were HADH2 inhib -3%[11.4 µM], AID923 -2%[11.5 µM], HSD17B inh -2%[11.4 µM], A350 autofl inactive and 4MU fluor inactive.
Screening Cc1cccc(N(C)S(=O)(=O)c2ccc3[nH]cc(C(=O)N4CCOCC4)c(=O)c3c2)c1 returned HADH2 inhib inconclusive, AID923 -2%, HSD17B inh 32µM*, A350 autofl 3.2e-08M* and 4MU fluor 2.9e-08M*.
`COCCn1cc(C(=O)c2ccccc2OCC(=O)Nc2cc(C)on2)cc(C#N)c1=O` gave HADH2 inhib 8%, AID923 5%, HSD17B inh -24%, A350 autofl inconclusive and 4MU fluor 1.4e-08M*.
Screening CCc1ccc(CCC(=O)Nc2nccs2)o1 returned HADH2 inhib -6%, AID923 -2%, HSD17B inh -8%, A350 autofl inactive and 4MU fluor inactive.
